According to PubChem BioAssay (Tox21):
Inconclusive results are not listed. The source made the active and inactive calls. Unless noted, the call rests on the fitted dose curve; in most records, active means well fitted curve in the direction sought with a large enough effect in the repeat runs; inconclusive means weak or mixed curves; inactive means no such curve, though single readings can be large; an effect the other way counts as inactive or inconclusive.

What was measured:
[1] = qHTS assay to identify small molecule antagonists of the TGF-beta/Smad signaling pathway - cell viability counter screen (AID 1346824); further: nearly all actives have a fitted effect of over 50% in size
Summary of the method: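 SBE-bla HEK 293T cells were plated overnight at 37 C, then given compounds in DMSO plus TGF-beta1 (added as 0.25 ng/mL solution) for 5 hr. After the bla read, CellTiter-Glo was added to the same wells and luminescence read after 30 min at room temperature.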

[2] = qHTS assay to identify small molecule agonists of the TGF-beta/Smad signaling pathway - cell viability counter screen (AID 1346829); further: top concentration of the series differs between compounds; nearly all actives have a fitted effect of over 45% in size
Summary of the method: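 Tox21 qHTS format: SBE-bla HEK 293T cells treated with DMSO-dissolved compounds for 5 hr; CellTiter-Glo luminescence after 30 min at room temperature.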

[3] = Human pregnane X receptor (PXR) small molecule agonists, qHTS cell viability counter screen (AID 1346977); further: nearly all actives have a fitted effect of over 50% in size
Summary of the method: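 Cytotoxicity counter screen run in the same wells as the PXR luciferase assay, using PXR-Luc HepG2 cells in charcoal-stripped serum medium. Viability: CellTiter-Fluor fluorescence after 24hr compound treatment.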

[4] = Caspase-3/7 induction in HepG2 cells by small molecules, qHTS assay (AID 1346978); further: nearly all actives have a fitted effect of over 15% in size
Summary of the method: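 Wild-type HepG2 cells (2,000/well) were settled 5 h at 37 C, 5% CO2, then exposed to compounds in DMSO for 17 h. Caspase-3/7 activity was read by luminescence 30 min after adding Caspase-Glo 3/7 reagent at room temperature.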

[5] = Caspase-3/7 induction in CHO-K1 cells by small molecules, qHTS cell viability counter screen (AID 1346979); further: nearly all actives have a fitted effect of over 35% in size; further: potency means the concentration at half of the fitted maximal effect
Summary of the method: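 Cytotoxicity counter screen run in parallel with the caspase-3/7 assay: CHO-K1 cells, 16hr compound treatment at 37C, then CellTiter-Fluor for 1hr before fluorescence reading.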

[6] = Caspase-3/7 induction in CHO-K1 cells by small molecules, qHTS assay (AID 1346980); further: nearly all actives have a fitted effect of over 15% in size
Summary of the method: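 Wild-type cells were seeded at 1,500 per well and settled 5 hr at 37 C, 5% CO2, then exposed to DMSO-dissolved compounds for 17 hr. Caspase-Glo 3/7 reagent was added, and luminescence was read after 30min at room temperature.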

[7] = Caspase-3/7 induction in HepG2 cells by small molecules, qHTS cell viability counter screen (AID 1346981); further: series mostly up to about 92 µM; nearly all actives have a fitted effect of over 30% in size
Summary of the method: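 In this quantitative HTS counter screen, compounds delivered in DMSO were left on unmodified HepG2 cells for 16 hr at 37 C. Viability was then determined fluorometrically with CellTiter-Fluor, in parallel with caspase-3/7 induction in the same wells.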

[8] = molecular target: Nuclear receptor subfamily 1 group I member 2 (Homo sapiens) (UniProt O75469); assay: Human pregnane X receptor (PXR) small molecule agonists, qHTS assay (AID 1346982); further: nearly all actives have a fitted effect of over 35% in size; further: potency means the concentration at half of the fitted maximal effect
Summary of the method: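 Reporter HepG2 cells expressing PXR-Luc are cultured in charcoal-stripped FBS (5%), treated with compounds for 24 hr at 37 C, and assayed by ONE-Glo luminescence after 30 min at room temperature.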

[9] = molecular target: Nuclear receptor subfamily 1 group I member 2 (Rattus norvegicus) (UniProt Q9R1A7); assay: Rat pregnane X receptor (rPXR) activation by small molecules, qHTS assay (AID 1346983); conditions: rPXR luciferase reporter cells, One-Glo luminescence, 24 h; max activation: hits give high values; further: nearly all actives have a fitted effect of over 20% in size
Summary of the method: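 Cell-based rPXR luciferase reporter assay, 2,000 cells per well, rested 5hr at 37 C before compound addition in DMSO, then 24 hr at 37 C. One-Glo reagent was added and luminescence read after 30 min at room temperature.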

[10] = molecular target: Nuclear receptor subfamily 1 group I member 2 (Homo sapiens) (UniProt O75469); assay: CYP3A4 induction through human pregnane X receptor (PXR) by small molecules, qHTS assay (AID 1346984); further: nearly all actives have a fitted effect of over 40% in size
Summary of the method: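 Induction measured in HepG2-based DPX-2 cells co-expressing human PXR and a CYP3A4 promoter-driven luciferase. After a 24-hour compound exposure, cells received CYP3A4 luciferin substrate at 3uM final for 3 hours, and light output was then recorded.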

[11] = molecular target: Nuclear receptor subfamily 1 group I member 2 (Homo sapiens) (UniProt O75469); assay: Human pregnane X receptor (PXR) activation by small molecules, qHTS assay (AID 1346985); further: nearly all actives have a fitted effect of over 40% in size; further: potency means the concentration at half of the fitted maximal effect
Summary of the method: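 DPX-2 cells (HepG2 co-transfected with a PXR response element and a CYP3A4-promoter luciferase construct) were seeded at 2,000 per well, rested 5 hr at 37C, then exposed to DMSO-dissolved compounds for 24 hr. Activation was read as luciferase luminescence.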

[12] = molecular target: Cytochrome P450 2D6 (Homo sapiens) (UniProt P10635); assay: Cytochrome P450 Family 2 Subfamily D Member 6 (CYP2D6) small molecule antagonists: luciferase reporter qHTS assay (AID 1671196); further: series mostly up to about 120 µM; nearly all actives have a fitted effect of over 50% in size
Summary of the method: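 Test chemicals meet CYP2D6 plus proluciferin substrate (10 min, RT); NADPH regenerating solution then drives turnover for 1 h. Detection reagent halts the reaction; luminescence measured after 20 min.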

[13] = molecular target: Cytochrome P450 1A2 (Homo sapiens) (UniProt P05177); assay: Cytochrome P450 Family 1 Subfamily A Member 2 (CYP1A2) small molecule antagonists: luciferase reporter qHTS assay (AID 1671199); further: nearly all actives have a fitted effect of over 50% in size; further: potency means the concentration at half of the fitted maximal effect; on activity change, negative = inhibition: series mostly up to about 120 µM
Summary of the method: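 Steps: enzyme-substrate mix dispensed; test compounds and furafylline control pinned in; 10 min room temperature; NADPH regeneration solution added, 1 h; reaction stopped with luciferin detection reagent; luminescence read after 20 min.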

[14] = molecular target: Voltage-gated inwardly rectifying potassium channel KCNH2 (Homo sapiens) (UniProt Q12809); assay: Human Ether-a-go-go-Related Gene (hERG) channel small molecule antagonists: fluorescence cell-based qHTS assay (AID 1671200)
Summary of the method: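 Fluorescence at 540 nm emission (480 nm excitation) was recorded kinetically for 2 min at 1-second intervals once the thallium-containing stimulus reached cells previously loaded with FluxOR II dye.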

[15] = molecular target: Cytochrome P450 3A4 (Homo sapiens) (UniProt P08684); assay: Cytochrome P450 Family 3 Subfamily A Member 4 (CYP3A4) small molecule antagonists: luciferase reporter qHTS assay (AID 1671201)
Summary of the method: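 qHTS, 1536-well. CYP3A4 + proluciferin substrate, cpd 10 min RT → NADPH regen 1 h RT → detection reagent 20 min → luminescence (RLU). Ketoconazole positive control.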

[16] = molecular target: Cytochrome P450 2C19 (Homo sapiens) (UniProt P33261); assay: Cytochrome P450 Family 2 Subfamily C Member 19 (CYP2C19) small molecule antagonists: luciferase reporter qHTS assay (AID 1671197); further: nearly all actives have a fitted effect of over 65% in size; further: potency means the concentration at half of the fitted maximal effect; on activity change, negative = inhibition: series mostly up to about 120 µM
Summary of the method: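 Relative luminescence units recorded 20 min after the detection reagent stopped a 1 h, 37C CYP2C19 reaction on proluciferin substrate, which was started by NADPH regeneration following 10 min room-temperature compound preincubation; ketoconazole positive control.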

[17] = molecular target: Cytochrome P450 2C9 (Homo sapiens) (UniProt P11712); assay: Cytochrome P450 Family 2 Subfamily C Member 9 (CYP2C9) small molecule antagonists: luciferase reporter qHTS assay (AID 1671198); further: nearly all actives have a fitted effect of over 50% in size; further: potency means the concentration at half of the fitted maximal effect; on activity change, negative = inhibition: series mostly up to about 120 µM
Summary of the method: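 CYP2C9 activity was measured with a P450-Glo proluciferin substrate. Enzyme–substrate mix was held with compound for 10 min at room temperature, then NADPH regeneration solution was added for 1 h at 37C. Luciferin product was read as luminescence.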

[18] = molecular target: Thyrotropin-releasing hormone receptor (Homo sapiens) (UniProt P34981); assay: qHTS assay to identify small molecule agonists of the thyrotropin-releasing hormone receptor (TRHR) signaling pathway (AID 1346891; calls by dose curve;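 further: HEK293 cells expressing TRHR with calcium dye readout; series mostly up to about 58 µM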)
Summary of the method: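 Cells: TRHR-Hek293, seeded and incubated 18 h. Dye loading: 2 h at 37 °C. Compound added from DMSO stock by pin tool. Read-out: kinetic calcium fluorescence over 3 min.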

[19] = molecular target: Thyrotropin-releasing hormone receptor (Homo sapiens) (UniProt P34981); assay: qHTS assay to identify small molecule antagonists of the thyrotropin-releasing hormone receptor (TRHR) signaling pathway (AID 1346877; active means well fitted inhibition curve with a large enough effect in the repeat runs, not every such curve was filed as active; further: series mostly up to about 51 µM)
Summary of the method: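 Kinetic fluorescence (3 min, 1 s resolution) following stimulation with TRH at 1 nM final; HEK293 cells bearing human TRHR; 5 min compound preincubation at RT; concentration-response over 15 points, triplicates.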

[20] = qHTS assay to identify small molecule agonists of the TGF-beta/Smad signaling pathway (AID 1346859; active means well fitted activation curve with a large enough effect in the signal ratio in the repeat runs, not every such curve was filed as active; the % refers to the signal ratio; further: series mostly up to about 77 µM)
Summary of the method: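 Reporter line: HEK 293T with stably integrated SBE-controlled beta-lactamase. Compound exposure lasts 5 hr at 37 C and 5% CO2; substrate loading follows for 2 hr at room temperature, with emission read at 460 and 530 nm.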
On the % scale 0 is the no-effect control and ±100 the full control effect.

Chain of Cytochrome P450 1A2 (Homo sapiens) (P05177 whole entry, looked up): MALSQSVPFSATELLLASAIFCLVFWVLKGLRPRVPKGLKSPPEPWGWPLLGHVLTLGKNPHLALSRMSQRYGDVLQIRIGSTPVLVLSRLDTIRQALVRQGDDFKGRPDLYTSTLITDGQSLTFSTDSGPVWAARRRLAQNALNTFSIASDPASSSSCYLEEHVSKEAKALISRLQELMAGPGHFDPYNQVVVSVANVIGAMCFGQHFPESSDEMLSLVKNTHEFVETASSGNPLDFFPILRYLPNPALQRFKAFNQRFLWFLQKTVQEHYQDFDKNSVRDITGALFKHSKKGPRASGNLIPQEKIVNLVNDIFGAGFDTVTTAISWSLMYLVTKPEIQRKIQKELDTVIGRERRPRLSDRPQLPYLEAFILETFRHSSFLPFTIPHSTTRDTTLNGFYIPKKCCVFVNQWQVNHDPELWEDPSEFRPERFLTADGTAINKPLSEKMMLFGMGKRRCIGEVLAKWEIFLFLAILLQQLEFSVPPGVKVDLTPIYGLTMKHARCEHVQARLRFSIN
Chain of Voltage-gated inwardly rectifying potassium channel KCNH2 (Homo sapiens) (Q12809 whole entry, looked up): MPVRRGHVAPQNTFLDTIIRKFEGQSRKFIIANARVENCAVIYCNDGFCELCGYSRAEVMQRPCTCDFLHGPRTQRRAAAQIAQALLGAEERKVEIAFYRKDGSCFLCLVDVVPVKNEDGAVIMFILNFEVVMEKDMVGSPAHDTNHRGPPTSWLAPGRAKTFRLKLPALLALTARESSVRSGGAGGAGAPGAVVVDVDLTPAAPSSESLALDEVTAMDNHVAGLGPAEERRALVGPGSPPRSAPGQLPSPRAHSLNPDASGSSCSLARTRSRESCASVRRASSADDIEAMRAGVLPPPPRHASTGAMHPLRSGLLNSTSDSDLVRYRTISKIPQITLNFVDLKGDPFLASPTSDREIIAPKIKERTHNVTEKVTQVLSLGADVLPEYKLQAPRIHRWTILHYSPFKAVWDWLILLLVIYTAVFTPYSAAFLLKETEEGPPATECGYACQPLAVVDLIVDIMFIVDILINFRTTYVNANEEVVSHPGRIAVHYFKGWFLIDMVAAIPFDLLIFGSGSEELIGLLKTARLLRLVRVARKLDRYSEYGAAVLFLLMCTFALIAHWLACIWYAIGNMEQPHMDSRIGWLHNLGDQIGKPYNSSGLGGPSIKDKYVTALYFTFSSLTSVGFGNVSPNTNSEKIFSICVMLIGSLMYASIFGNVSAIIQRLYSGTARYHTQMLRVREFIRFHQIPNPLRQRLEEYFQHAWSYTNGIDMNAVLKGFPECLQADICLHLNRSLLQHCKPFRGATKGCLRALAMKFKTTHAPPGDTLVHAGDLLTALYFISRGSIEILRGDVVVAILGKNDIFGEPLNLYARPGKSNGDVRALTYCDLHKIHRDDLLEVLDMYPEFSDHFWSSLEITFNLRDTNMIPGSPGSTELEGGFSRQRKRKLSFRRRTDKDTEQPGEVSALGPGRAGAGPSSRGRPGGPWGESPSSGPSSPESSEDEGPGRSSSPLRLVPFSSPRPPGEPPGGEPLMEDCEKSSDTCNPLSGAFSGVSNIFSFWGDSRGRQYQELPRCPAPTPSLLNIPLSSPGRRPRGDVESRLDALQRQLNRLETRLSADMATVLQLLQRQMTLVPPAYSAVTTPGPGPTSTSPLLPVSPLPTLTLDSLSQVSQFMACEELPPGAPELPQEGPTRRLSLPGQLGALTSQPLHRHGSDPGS
Chain of Nuclear receptor subfamily 1 group I member 2 (Homo sapiens) (O75469 whole entry, looked up): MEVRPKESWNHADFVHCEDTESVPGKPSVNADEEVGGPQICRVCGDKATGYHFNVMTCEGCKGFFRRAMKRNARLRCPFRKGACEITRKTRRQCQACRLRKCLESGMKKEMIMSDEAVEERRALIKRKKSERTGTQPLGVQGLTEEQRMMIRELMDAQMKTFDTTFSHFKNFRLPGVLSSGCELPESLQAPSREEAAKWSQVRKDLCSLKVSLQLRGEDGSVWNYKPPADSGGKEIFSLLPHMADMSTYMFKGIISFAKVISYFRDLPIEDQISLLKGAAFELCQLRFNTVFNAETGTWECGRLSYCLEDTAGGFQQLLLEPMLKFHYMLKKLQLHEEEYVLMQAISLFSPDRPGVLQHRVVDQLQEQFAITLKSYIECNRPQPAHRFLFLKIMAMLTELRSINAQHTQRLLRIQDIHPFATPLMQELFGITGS
Chain of Thyrotropin-releasing hormone receptor (Homo sapiens) (P34981 whole entry, looked up): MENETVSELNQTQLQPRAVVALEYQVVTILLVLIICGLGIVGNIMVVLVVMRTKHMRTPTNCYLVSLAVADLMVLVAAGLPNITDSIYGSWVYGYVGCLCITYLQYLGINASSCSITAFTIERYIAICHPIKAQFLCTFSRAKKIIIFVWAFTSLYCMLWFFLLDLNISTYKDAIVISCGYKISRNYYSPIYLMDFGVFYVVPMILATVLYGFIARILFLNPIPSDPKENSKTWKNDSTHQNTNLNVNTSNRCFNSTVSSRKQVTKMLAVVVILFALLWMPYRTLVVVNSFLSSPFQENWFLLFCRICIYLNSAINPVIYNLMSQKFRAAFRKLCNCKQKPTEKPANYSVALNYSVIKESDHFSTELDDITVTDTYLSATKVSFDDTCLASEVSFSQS
Chain of Cytochrome P450 2C9 (Homo sapiens) (P11712 whole entry, looked up): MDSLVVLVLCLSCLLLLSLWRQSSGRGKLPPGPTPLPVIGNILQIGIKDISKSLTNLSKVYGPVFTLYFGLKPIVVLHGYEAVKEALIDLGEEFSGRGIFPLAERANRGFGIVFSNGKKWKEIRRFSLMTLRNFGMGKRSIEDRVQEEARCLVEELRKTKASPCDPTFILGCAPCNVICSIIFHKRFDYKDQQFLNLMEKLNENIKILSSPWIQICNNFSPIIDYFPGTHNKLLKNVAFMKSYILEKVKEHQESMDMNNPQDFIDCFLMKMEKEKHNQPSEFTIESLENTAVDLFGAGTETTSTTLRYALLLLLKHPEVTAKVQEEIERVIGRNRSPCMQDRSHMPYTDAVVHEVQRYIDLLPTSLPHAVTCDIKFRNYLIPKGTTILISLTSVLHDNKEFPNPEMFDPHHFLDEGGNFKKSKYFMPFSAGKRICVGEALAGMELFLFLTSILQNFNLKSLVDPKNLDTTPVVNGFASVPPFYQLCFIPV
Chain of Cytochrome P450 3A4 (Homo sapiens) (P08684 whole entry, looked up): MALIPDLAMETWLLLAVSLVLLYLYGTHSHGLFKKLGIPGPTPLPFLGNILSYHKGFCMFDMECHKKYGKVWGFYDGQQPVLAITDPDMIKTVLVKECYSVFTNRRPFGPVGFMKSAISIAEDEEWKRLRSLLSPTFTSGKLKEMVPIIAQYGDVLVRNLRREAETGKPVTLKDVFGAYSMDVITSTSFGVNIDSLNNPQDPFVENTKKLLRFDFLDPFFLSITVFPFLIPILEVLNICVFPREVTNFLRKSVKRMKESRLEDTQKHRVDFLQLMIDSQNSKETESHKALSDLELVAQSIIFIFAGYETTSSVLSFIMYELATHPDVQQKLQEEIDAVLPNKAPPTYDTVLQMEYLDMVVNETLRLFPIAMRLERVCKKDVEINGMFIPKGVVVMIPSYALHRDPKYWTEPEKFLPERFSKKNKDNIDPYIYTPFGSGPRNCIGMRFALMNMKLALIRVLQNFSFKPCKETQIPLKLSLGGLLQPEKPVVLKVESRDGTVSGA
Chain of Cytochrome P450 2D6 (Homo sapiens) (P10635 whole entry, looked up): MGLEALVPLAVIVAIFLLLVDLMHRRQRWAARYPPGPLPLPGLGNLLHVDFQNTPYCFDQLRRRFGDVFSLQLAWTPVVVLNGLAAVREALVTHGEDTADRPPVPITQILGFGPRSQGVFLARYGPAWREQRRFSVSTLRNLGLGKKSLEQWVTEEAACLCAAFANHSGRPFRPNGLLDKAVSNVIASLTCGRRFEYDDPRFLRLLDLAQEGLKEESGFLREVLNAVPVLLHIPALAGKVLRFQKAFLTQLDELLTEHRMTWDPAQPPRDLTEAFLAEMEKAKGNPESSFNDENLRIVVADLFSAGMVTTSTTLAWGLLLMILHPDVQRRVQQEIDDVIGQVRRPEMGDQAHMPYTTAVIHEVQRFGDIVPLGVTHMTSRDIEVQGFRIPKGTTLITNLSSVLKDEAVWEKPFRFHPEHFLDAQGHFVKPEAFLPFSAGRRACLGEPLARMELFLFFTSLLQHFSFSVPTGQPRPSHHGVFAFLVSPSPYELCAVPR
Chain of Cytochrome P450 2C19 (Homo sapiens) (P33261 whole entry, looked up): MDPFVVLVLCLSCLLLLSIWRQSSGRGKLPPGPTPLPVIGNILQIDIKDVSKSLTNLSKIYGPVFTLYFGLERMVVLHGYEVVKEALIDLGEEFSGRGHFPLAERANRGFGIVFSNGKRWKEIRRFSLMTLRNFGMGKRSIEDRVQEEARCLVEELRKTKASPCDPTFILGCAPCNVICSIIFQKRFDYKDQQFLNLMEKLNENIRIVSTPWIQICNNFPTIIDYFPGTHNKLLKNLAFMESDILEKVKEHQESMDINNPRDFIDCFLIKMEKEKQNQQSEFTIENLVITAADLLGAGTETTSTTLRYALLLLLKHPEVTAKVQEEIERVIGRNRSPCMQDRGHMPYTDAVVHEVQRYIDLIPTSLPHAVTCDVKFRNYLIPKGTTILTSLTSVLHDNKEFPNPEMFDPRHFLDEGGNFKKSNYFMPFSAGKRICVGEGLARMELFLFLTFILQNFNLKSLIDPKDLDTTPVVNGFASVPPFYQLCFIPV
Chain of Nuclear receptor subfamily 1 group I member 2 (Rattus norvegicus) (Q9R1A7 whole entry, looked up): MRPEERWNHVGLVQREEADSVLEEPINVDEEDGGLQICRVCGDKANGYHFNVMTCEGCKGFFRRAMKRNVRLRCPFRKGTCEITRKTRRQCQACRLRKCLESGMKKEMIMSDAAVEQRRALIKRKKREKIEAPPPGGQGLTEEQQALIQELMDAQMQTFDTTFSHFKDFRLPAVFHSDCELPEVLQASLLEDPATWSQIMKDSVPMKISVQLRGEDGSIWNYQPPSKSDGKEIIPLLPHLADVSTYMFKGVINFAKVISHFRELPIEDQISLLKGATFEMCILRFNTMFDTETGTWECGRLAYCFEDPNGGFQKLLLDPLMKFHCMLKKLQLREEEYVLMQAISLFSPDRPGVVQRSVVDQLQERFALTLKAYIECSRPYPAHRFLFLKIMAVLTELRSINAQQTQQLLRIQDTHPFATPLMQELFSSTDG

COc1cc2c(Nc3ccc(Br)cc3F)ncnc2cc1OCC1CCN(C)CC1
inactive: outcome [1] | outcome [2] | Potency [3] | outcome [4] | Potency [5] | outcome [6] | Potency [7] | Potency [8] | max activation [9] -20.7% | outcome [10] | Potency [12] | Potency [14] | Potency [15]
active: Potency [11] 14.1 µM | Potency [13] 30.9 µM

Cc1cc(O)c2c(c1)C(=O)c1cccc(O)c1C2=O
active: Potency [5] 29.9 µM | Potency [13] 15.5 µM
inactive: outcome [1] | outcome [2] | Potency [3] | outcome [4] | outcome [6] | Potency [7] | Potency [12] | Potency [16] | Potency [17] | Potency [14] | Potency [15]

Nc1ccc(/C=C/c2ccc(N)cc2S(=O)(=O)O)c(S(=O)(=O)O)c1
inactive: viability change, negative = cytotoxic [1] -0.698% [at 0.29 µM] | activity change, negative = cytotoxicity [2] 12.6% [at 0.29 µM] | activation [18] 0.0703% [at 0.218 µM] | activity change, negative = cytotoxicity [3] 11% [at 0.349 µM] | caspase activation [4] 0.454% [at 0.349 µM] | activity change, negative = cytotoxicity [5] 8.5% [at 0.349 µM] | caspase-3/7 activation [6] -0.823% [at 0.349 µM] | activity change, negative = cytotoxicity [7] 1.29% [at 0.349 µM] | activation [8] -2.19% [at 0.349 µM] | max activation [9] -1.81% | outcome [10] | Potency [11] | activity change, negative = inhibition [12] -0.348% [at 0.435 µM] | activity change, negative = inhibition [16] 14.7% [at 0.435 µM] | activity change, negative = inhibition [13] 12.7% [at 0.435 µM] | activity change, negative = inhibition [14] 0.168% [at 0.29 µM] | activity change, negative = inhibition [15] 15.4% [at 0.435 µM]

OC[C@@H](O)[C@H](O)[C@@H](O)[C@@H](O)CO
inactive: outcome [1] | outcome [2] | Potency [3] | outcome [4] | outcome [6] | Potency [7] | Potency [8] | Potency [12] | Potency [17] | Potency [14] | Potency [15]

Nc1nc(=O)n([C@@H]2O[C@H](CO)[C@@H](O)[C@@H]2F)cc1I
inactive: outcome [1] | outcome [2] | outcome [19] | Potency [3] | outcome [4] | outcome [6] | Potency [7] | Potency [8] | Potency [12] | Potency [16] | Potency [17] | Potency [13] | Potency [14] | Potency [15]

CCOc1ccc(NC(=O)OC(C)C)cc1OCC
inactive: outcome [1] | outcome [20] | outcome [19] | outcome [18] | Potency [3] | outcome [4] | outcome [6] | Potency [7] | Potency [17] | Potency [14] | Potency [15]
active: Potency [8] 48.6 µM | Potency [16] 71 µM | Potency [13] 5.03 µM

CC(C)COC(=O)COc1ccc(Cl)cc1Cl
active: Potency [16] 56.3 µM | Potency [13] 20 µM
inactive: outcome [1] | outcome [2] | outcome [18] | Potency [3] | outcome [4] | outcome [6] | Potency [7] | Potency [8] | Potency [12] | Potency [15]

C=CCOc1c(Br)cc(Br)cc1Br
inactive: outcome [1] | outcome [2] | outcome [19] | Potency [3] | outcome [4] | Potency [5] | outcome [6] | Potency [7] | Potency [8] | Potency [14]
active: Potency [16] 7.96 µM | Potency [17] 8.94 µM | Potency [13] 2.83 µM
